MCF10A rerep: inducers of DNA re-replication in MCF 10A breast cells; Potency, µM (series often up to 46.1 µM), for inactives: at the top dose activity, positive = re-replication, actives largely listed as activators; 350,000 tested, 2.9% active; MCF 10A DNA re-replication, Hoechst nuclear intensity, 48 h; AID 624296; note: % of control where 0% means no effect; nearly all actives have a fitted effect of over 50% in size
SW480 rereplic: inducers of DNA re-replication in SW480 colon cancer cells | SW480 DNA re-replication, Hoechst DNA content imaging, 48 h | Potency, µM (titrated, usually from 46.1 µM), for inactives: at the top dose re-replication activation, actives largely listed as activators | 340,000 tested, 1.8% active; note: % of control where 0% means no effect; nearly all actives have a fitted effect of over 55% in size
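250 cells/well; 23 nL cpd via pin tool; 48 hr, 37 C, 5% CO2; Hoechst 40 min; imager read of total nuclear intensity, ex 405/em 500-530 nm.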
KB-3-1 tox: kills parental KB-3-1 adenocarcinoma cells | KB-3-1 viability, CellTiter-Glo ATP luminescence, 72 h | Potency, µM (doses to about 46.1 µM), most hits filed as cytotoxic | 400,000 tested, 1.4% active | AID 1347075; note: % is set by controls: 0 for no effect and ±100 for the full control effect; nearly all actives have a fitted effect of over 60% in size
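KB-3-1 cells, DMEM (no phenol red) + 10% FBS; compound by pin transfer, 72 h, 37 °C. Readout: CellTiter-Glo luminescence after 10 min. Data normalized, curve-fitted.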
HT1080 IDH1KD tx: kills HT-1080 cells with IDH1 knockdown. 360,000 tested, 2% active. AID 686971. HT-1080 IDH1 knockdown viability, ATP luminescence, 48 h. Potency, µM (top dose mostly 46.1 µM), without a hit: at the highest dose activity, negative = toxicity, usual class: cytotoxic;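 note: 0% = DMSO wells and -100% = cell-free medium wells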
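Viability of IDH1-knockdown HT-1080 fibrosarcoma cells was assessed by CellTiter-Glo after 48 h at 37 °C with titrated compound; concentration-effect curves were classified by fit quality and response size.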
KB-V1 MDR tox: KB-V1 MDR subline cytotoxicity | Potency, µM (series often up to 46.1 µM), hits mostly cytotoxic | KB-V1 MDR cells viability, CellTiter-Glo, 72 h | 400,000 tested, 3.4% active; note: % is set by controls: 0 for no effect and ±100 for the full control effect; nearly all actives have a fitted effect of over 60% in size
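KB-V1 MDR subline cells in DMEM (phenol-red free, 10% FBS) exposed to compounds in qHTS concentration series for 72 h at 37 degrees C. Viability read by CellTiter-Glo luminescence; concentration-effect curves fitted after normalization and correction.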
HT1080-NT tox: kills 2HG-producing HT-1080-NT fibrosarcoma cells; Potency, µM (series often up to 46.1 µM), inactives show at the highest dose activity, negative = less viability, most hits filed as cytotoxic; HT-1080-NT fibrosarcoma viability, CellTiter-Glo ATP luminescence, 48 h; 360,000 tested, 1.6% active;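 note: NT is the 2HG producing partner of a matched IDH1 knockdown line; 0% = DMSO-treated cells and -100% = media-only wells without cells; nearly all actives have a fitted effect of over 55% in size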
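750 cells/well, RPMI + 5% FBS; 2 h settle, compound pin-transfer, 48 h at 37 degrees C. CellTiter-Glo 10 min RT, luminescence. Normalized to DMSO and media-only wells.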
An asterisk follows results filed as active; i = inactive; ? = inconclusive; · = not tested or not shown; [ ] = another dose, or the depositor's remark. Shown are actives, neighbours in structure and some others; about 7.9% of the full set was active somewhere. Calls come from the whole dose curve; as a rule, active = well fitted curve in the direction sought with a large enough effect; inconclusive = small, poorly fitted or top-dose-only effect, or another doubt; inactive = no such curve, though single readings can be large; an effect the other way counts as inactive or inconclusive. Potency is the fitted concentration of half-maximal effect.

SMILES | MCF10A rerep | SW480 rereplic | KB-3-1 tox | HT1080 IDH1KD tx | KB-V1 MDR tox | HT1080-NT tox
Cc1nc(NC(=O)/C=C/c2ccccc2)sc1C(=O)Nc1ccc(Cl)cc1 | 16µM* | ? | i | ? | i | ?
Cn1cccc1-c1nc2ccccc2n1Cc1ccccc1 | 11µM* | 6% | i | ? | ? | -12%
CCc1ccccc1NC(=O)C(CC)Oc1ccccc1-c1nnc(-c2ccccc2)o1 (stereo not given) | · | · | 15µM* | · | ? | ·
COc1ccc(C(=O)Nc2cccc(NC(=O)c3cccs3)c2)cc1 | 2% | -6% | i | -15% | i | -3%
CCN(CC)c1ccc(C(=C2C=CC(=[N+](CC)CC)C=C2)c2ccccc2)cc1 | ? | ? | 0.026µM* | 1µM* | ? | 2.6µM*
CCOC(=O)CSc1nc2ccsc2c(=O)n1C1CCN(C(=O)OCC)CC1 | -5% | -10% | i | -13% | 16µM* | -11%[9.24 µM]
CN(CC(=O)Nc1ccc(F)cc1)C(=O)COC(=O)CNC(=O)c1ccc(Cl)cc1Cl | -2% | -34% | i | 5% | i | 0%
Cc1cccc(NC(=O)c2sc3nc(-c4ccccc4)cn3c2C)n1 | -2% | -3% | i | -18% | 21µM* | -5%
COc1ccccc1NC(=O)N1CCN(c2ccnc3cc(Cl)ccc23)CC1 | -7% | -6% | i | -22% | i | -2%
COc1ccc(Cl)cc1-n1c(=S)sc2c(=O)[nH]c(SCC(=O)NCCC(C)C)nc21 | -2% | -8% | i | 16% | i | 13%
CC(C)CCN(C(=O)c1ccncc1)c1c(N)n(Cc2ccccc2)c(=O)[nH]c1=O | -1% | 7% | i | 5% | i | 6%
COc1ccc(NC(=O)Cn2nnc(C(=O)NCc3ccccc3)c2N)c(OC)c1 | 16µM* | ? | ? | ? | i | ?
COc1ccc(N2C(=O)C3C(C2=O)C3(c2ccccc2)c2ccccc2)cc1 (stereo not given) | 12% | -2% | i | -18% | i | -15%
O=c1c2ccccc2nc(SCc2cccc(F)c2)n1-c1cccc(S(=O)(=O)N2CCCC2)c1 | 1% | -46% | i | 8% | 3.3µM* | 3%
Cc1cc(NC(=O)Nc2cccc(C(F)(F)F)c2)n(C)n1 | 23% | -6% | i | 0% | i | 7%
CCn1c(CCl)nc2cc(S(=O)(=O)N3CCOCC3)ccc21 | ? | 15µM* | ? | -13% | i | 2%
COc1cc(NC(=S)NC(=O)C(C)C)ccc1NC(=O)c1cc2ccccc2o1 | 8.2µM* | ? | i | 8% | i | 5%
O=C(Nc1ccccn1)C12CC3CC(CC(C3)C1)C2 | 3% | -2% | i | 13% | i | 15%
COc1cc(OC)nc(-n2ncc(Br)c(Br)c2=O)n1 | 4.6µM* | 7% | 6.5µM* | 1.6µM* | ? | 1.6µM*
COc1c(C)cc(C(O)c2ncc(-c3ccccc3C(F)(F)F)[nH]2)cc1C (stereo not given) | · | · | i | -15% | 18µM* | -16%
CN(c1cccc(NC(=O)CN(c2cccc(Cl)c2)S(=O)(=O)c2ccc(Cl)cc2)c1)S(C)(=O)=O | 17% | · | ? | -20% | 18µM* | -15%
COc1ccc(OCC(O)CN2CCC(CN3C(=O)c4cccc5cccc(c45)C3=O)CC2)cc1 (stereo not given) | 12% | ? | i | ? | i | 23µM*
COc1ccccc1N1CC(C(=O)NC2CCCCCC2)CC1=O (stereo not given) | 0% | 2% | i | 8% | i | 15%
COc1ccccc1Nc1nc(-c2ccccc2F)nc2ccccc12 | · | · | ? | · | 8.2µM* | ·
CCOCCCn1c(C)nc2c(c1=O)c1nc3ccccc3nc1n2CCC1=CCCCC1 | ? | ? | ? | ? | 18µM* | ?
SMILES | MCF10A rerep | SW480 rereplic | KB-3-1 tox | HT1080 IDH1KD tx | KB-V1 MDR tox | HT1080-NT tox
O=C(N/N=C/c1ccc(O)cc1O)C(=O)N/N=C/c1ccc(O)cc1O | 7% | 12µM* | ? | ? | i | ?
CCOC(=O)N1CCC(n2c(SCC(=O)Nc3ccccc3OC)nc3ccccc3c2=O)CC1 | ? | ? | i | -15% | i | 0%
O=C1CCCc2c1cc(C(=O)O)c(=O)n2-c1ccccc1 | -1% | -2% | i | -4% | i | 4%
Cc1ccc(N2CCN(C(=O)c3[nH]c(C(F)(F)F)nc3-c3ccccc3)CC2)cc1 | · | · | i | -28% | i | -23%
Cc1cccn2c(=O)c(/C=C(\C#N)C(=O)NC3CCS(=O)(=O)C3)c(N3CC(C)OC(C)C3)nc12 (stereo not given) | 1.8µM* | ? | ? | 0% | i | 0%
O=C(CCCN1C(=O)c2cccc3cccc(c23)C1=O)N1CCN(c2ccccc2O)CC1 | ? | -38% | ? | 1% | 6.5µM* | -4%
O=C(c1ccc(Cl)c(Cl)c1)N1CCC(=O)N(C(COCc2cccc(Cl)c2)Cc2ccccc2)CC1 (stereo not given) | 23µM* | ? | i | ? | i | ?
CCN(C(=O)COC(=O)CCC(=O)c1ccc(C)cc1)c1c(N)n(Cc2ccccc2)c(=O)[nH]c1=O | 6% | -7% | i | -1% | i | -3%
Cc1nc2nc(C)c(CCC(=O)N3CCc4ccccc43)c(C)n2n1 | 2% | -6% | i | 1% | 21µM* | 7%
CCCCN1CC(c2nc3ccccc3n2CCCCOc2cc(C)cc(C)c2)CC1=O (stereo not given) | · | · | i | · | i | ·
COc1ccccc1-c1cc(C(F)(F)F)c(C#N)c(=O)[nH]1 | ? | 20% | i | -1% | i | 3%
O=C(CNCC1CCCO1)N1CCN(S(=O)(=O)c2ccc3ccccc3c2)CC1 (stereo not given) | 20% | 3% | i | 7% | i | 3%
Cc1cccn2c(=O)c3cc(C(=O)NCc4ccco4)c(=N)n(C(C)C)c3nc12 | 15% | ? | i | -6% | ? | -11%
N#Cc1c(C(F)(F)F)cc(=O)n2c1[nH]c1ccccc12 | 18µM* | ? | i | 26µM* | i | 4.6µM*
CC(C)CN(C(=O)COC(=O)CSc1ccccc1F)c1c(N)n(Cc2ccccc2)c(=O)[nH]c1=O | 0% | -5% | i | 2% | ? | -1%
Cc1ccc(/C=N/NC(=O)CN2CCN(Cc3ccccc3)CC2)o1 | -2% | -16% | i | 3% | i | 0%
CCOC(=O)CNC(=O)CCNS(=O)(=O)c1ccc2c(c1)c(=O)n(C)c(=O)n2C | 1% | -14% | i | 0% | i | -2%
COc1cccc([C@@H]2Oc3ccc(OC)cc3C(=O)[C@H]2OC(=O)Nc2cc(OC)c(OC)c(OC)c2)c1 | 4% | 8% | i | -7% | i | 0%
CCOC(=O)c1ccc(Nc2nc(-c3cccnc3)nc3ccccc23)cc1 | 18µM* | ? | i | ? | i | 15µM*
